The text below walks through data of PubChem BioAssay.

Assay [1] in a line: blockers of cellular phospholipid synthesis – cell-based, LOPAC library, screen 4, primary screen (AID 1347384; call rule not given here). As to conditions: animal cells, phospholipid biosynthesis inhibition screen; at 10 µM.
Assay [2] is described as follows: P. berghei load reduction in hepatocytes – cell-based, HepG2, luciferase luminescence, HepG2 viability, primary screen (AID 624349; in the data active means parasite load remaining mostly below about 12%, no sharp cut-off; inactive means mostly above about 10%;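 further: 100% = mean of DMSO negative control wells on the same plate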). As to conditions: P. berghei liver stage in HepG2, luciferase luminescence, concentration not given here; parasite load remaining: stronger effect = lower value; viability: measured here: HepG2 viability without parasites.
A short description of assay [3]: compounds altering HSF1 focus formation in cells – imaging, Selleck Cancer Library (AID 1347162; in the data active means plate-normalised HSF1 focus index below about 0.46). As to conditions: human cells, HSF1 nuclear foci imaging, at 10 µM; SSMD: measured here: HSF1 foci SSMD mean; cell count: measured here: cell number; plate-normalised HSF1 focus index: stronger effect = lower value.
A short description of assay [4]: drug combination growth inhibition, ovarian cancer – cell-based, oncology-focused library, rucaparib conditional, profiling panel (AID 1508598). Particulars: patient-derived ovarian cancer cells, CellTiter-Glo viability, 144 h, stronger effect = lower value.

Several values for one entry are separate records, joined by “and”; a condition that tells them apart may be missing. Equal values may be shown once. A structure can be active in one record and inactive in another. Activity calls are given as the source filed them.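 How the source made its calls, unless noted: active means normalized viability below 100% at a tested concentration; inactive means the rest.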

As to `C[C@H](CSC(=O)c1ccccc1)C(=O)N1C[C@@H](Sc2ccccc2)CC1C(=O)O` (stereo not given in full), in assay [1], the outcome was inactive.

For orientation: viability means a read-out of living cells in per cent, often relative to untreated cells. On to `O=c1c2ccccc2[nH]c(=S)n1CCN1CCC(=C(c2ccc(F)cc2)c2ccc(F)cc2)CC1`, for which, in assay [2], the parasite load remaining was 40.1% (inactive) and the viability was 100%. Besides, in assay [3], the SSMD was 4.04, the cell count came to 6860 and the plate-normalised HSF1 focus index is 1.24 (inactive).

For `CCOC(=O)CN1C(=O)c2ccc3c4c(ccc(c24)C1=O)C(=O)N(CC(=O)OCC)C3=O`, the compound was classed as inactive in assay [1].

Take `CCOC(=O)C1=C(O)C(=O)N(c2ccccc2)C1`: in assay [3], the SSMD was 2.7, the cell count turned out to be 7070 and the plate-normalised HSF1 focus index was 1.16 (inactive).

In assay [3], `N#CC[C@@H](C1CCCC1)n1cc(-c2ncnc3[nH]ccc23)cn1` gave an SSMD of 2.05. This compound also registered a cell count in assay [3] of 7030. Besides, in assay [3], the plate-normalised HSF1 focus index is 1.12 (inactive). Moreover, the viability in assay [4] (at 0.000305 µM, OCI-C5x cells, with rucaparib 10 µM, 100% = cells with rucaparib alone) is 113% (inactive) and 107% (inactive); in assay [4] (at 0.000305 µM, OCI-C5x cells, without rucaparib), 113% (inactive) and 115% (inactive); in assay [4] (at 0.000305 µM, OCI-P5x cells, with rucaparib 20 µM, 100% = cells with rucaparib alone) it was 90.3% (active) and 57.2% (active); in assay [4] (at 0.000305 µM, OCI-P5x cells, without rucaparib) it was 67.6% (active) and 15.7% (active); in assay [4] (at 0.00122 µM, OCI-C5x cells, with rucaparib 10 µM, 100% = cells with rucaparib alone), 104% (inactive) and 71.4% (active); in assay [4] (at 0.00122 µM, OCI-C5x cells, without rucaparib), 116% (inactive) and 58.3% (active). The viability in assay [4] (at 0.00122 µM, OCI-P5x cells, with rucaparib 20 µM, 100% = cells with rucaparib alone) was 75.9% (active) and 50.4% (active); in assay [4] (at 0.00122 µM, OCI-P5x cells, without rucaparib) it was 29.2% (active) and 17% (active); in assay [4] (at 0.00488 µM, OCI-C5x cells, with rucaparib 10 µM, 100% = cells with rucaparib alone), 115% (inactive) and 102% (inactive); in assay [4] (at 0.00488 µM, OCI-C5x cells, without rucaparib) it was 114% (inactive) and 116% (inactive); in assay [4] (at 0.00488 µM, OCI-P5x cells, with rucaparib 20 µM, 100% = cells with rucaparib alone) it was 107% (inactive) and 105% (inactive); in assay [4] (at 0.00488 µM, OCI-P5x cells, without rucaparib), 106% (inactive) and 105% (inactive). Besides, the viability was 109% (inactive) and 100% (inactive) in assay [4] (at 0.0195 µM, OCI-C5x cells, with rucaparib 10 µM, 100% = cells with rucaparib alone); 99.4% (active) and 104% (inactive) in assay [4] (at 0.0195 µM, OCI-C5x cells, without rucaparib); 99.9% (active) and 99.8% (active) in assay [4] (at 0.0195 µM, OCI-P5x cells, with rucaparib 20 µM, 100% = cells with rucaparib alone); 99.4% (active) and 104% (inactive) in assay [4] (at 0.0195 µM, OCI-P5x cells, without rucaparib); 112% (inactive) and 100% (inactive) in assay [4] (at 0.0781 µM, OCI-C5x cells, with rucaparib 10 µM, 100% = cells with rucaparib alone); 113% (inactive) and 109% (inactive) in assay [4] (at 0.0781 µM, OCI-C5x cells, without rucaparib). The viability in assay [4] (at 0.0781 µM, OCI-P5x cells, with rucaparib 20 µM, 100% = cells with rucaparib alone) is 100% (inactive) and 96.9% (active); in assay [4] (at 0.0781 µM, OCI-P5x cells, without rucaparib), 101% (inactive) and 102% (inactive); in assay [4] (at 0.313 µM, OCI-C5x cells, with rucaparib 10 µM, 100% = cells with rucaparib alone), 105% (inactive) and 98.1% (active); in assay [4] (at 0.313 µM, OCI-C5x cells, without rucaparib) it was 106% (inactive) and 111% (inactive); in assay [4] (at 0.313 µM, OCI-P5x cells, with rucaparib 20 µM, 100% = cells with rucaparib alone), 100% (inactive) and 90.7% (active); in assay [4] (at 0.313 µM, OCI-P5x cells, without rucaparib), 96.4% (active) and 98.4% (active). The viability in assay [4] (at 1.25 µM, OCI-C5x cells, with rucaparib 10 µM, 100% = cells with rucaparib alone) is 117% (inactive) and 101% (inactive); in assay [4] (at 1.25 µM, OCI-C5x cells, without rucaparib), 108% (inactive) and 109% (inactive); in assay [4] (at 1.25 µM, OCI-P5x cells, with rucaparib 20 µM, 100% = cells with rucaparib alone), 97.5% (active) and 88.1% (active); in assay [4] (at 1.25 µM, OCI-P5x cells, without rucaparib), 96% (active) and 91.3% (active); in assay [4] (at 5 µM, OCI-C5x cells, with rucaparib 10 µM, 100% = cells with rucaparib alone), 133% (inactive) and 122% (inactive); in assay [4] (at 5 µM, OCI-C5x cells, without rucaparib) it was 115% (inactive) and 130% (inactive). Further, the viability in assay [4] (at 5 µM, OCI-P5x cells, with rucaparib 20 µM, 100% = cells with rucaparib alone) is 83.7% (active) and 82.4% (active); in assay [4] (at 5 µM, OCI-P5x cells, without rucaparib), 86.9% (active) and 86.2% (active).

Take `CC1=NN(c2cccc(C(=O)O)c2)C(=O)/C1=C\c1ccc(-c2ccc(Cl)c(C(=O)O)c2)o1`: in assay [1], the call was inactive.

With `CCCCCc1ccc(/C=C/[C@H](O)[C@@H](CO)NC)cc1`, in assay [3], the SSMD amounted to 1.63, the cell count was determined as 6120 and the plate-normalised HSF1 focus index was 1.1 (inactive).

On to `C[N+](C)(C)CCOP(=O)(O)OP(=O)(O)OC[C@H]1O[C@@H](n2ccc(N)nc2=O)C(O)[C@H]1O` (stereo not given in full), for which the outcome in assay [1] was inactive.

Turning to `O=C(Nc1cc(C(F)(F)F)cc(C(F)(F)F)c1)Nc1c(Br)cc(Br)cc1-c1nn[nH]n1`, the outcome in assay [1] was inactive.

As for `C[N+]1(C)CCC(OC(=O)C(c2ccccc2)c2ccccc2)CC1`, in assay [1], the outcome was inactive.

Take `CC[C@@H](C(=O)[C@@H](C)[C@@H](O)[C@H](C)[C@@H]1O[C@@H]([C@@H](CC)C(=O)O)CC[C@@H]1C)[C@H]1O[C@]2(C=C[C@@H](O)[C@]3(CC[C@@](C)([C@H]4CC[C@](O)(CC)[C@H](C)O4)O3)O2)[C@H](C)C[C@@H]1C`: in assay [3], the SSMD turned out to be 4.08, the cell count came out at 7580 and the plate-normalised HSF1 focus index was 1.26 (inactive).
